In ChEMBL document CHEMBL4513216, “Probing the Open Global Health Chemical Diversity Library for Multistage-Active Starting Points for Next-Generation Antimalarials” (ACS Infect Dis, 2020):
Screen size: about 65,000 compounds; about 2,100 (3.2%) showed an effect of 50% or more. The median lay at about -52%. The full list was thinned out, with strong results kept by preference.

What follows are compounds tested on Plasmodium falciparum (assay: Screen against P. falciparum Asexual Blood Stage (ABS), at 5uM). Conditions: tested at 5 uM.
Assay type: functional, Dd2

Compound | INHIBITION
O[C@@H]1C[C@H]2CN(Cc3ccccc3)[C@H](Cc3ccccc3)CN2C1 | 69.1%
COc1cccc2c1OCC(C(=O)NCc1ncc3c(n1)CCC3)C2 (stereo not drawn) | -33%
CN(Cc1ccco1)[C@@H]1CN(Cc2ccc(F)cc2)[C@@H]2CCCO[C@H]12 | 56.5%
COc1ccccc1CCNC(=O)CN1CCCC1c1noc(C)n1 (stereo not drawn) | -3.9%
FC(F)(F)Cn1cc(NCc2cscn2)cn1 | -19.1%
Cc1nc(NCC2CC2)nc2c1COCC21CCN(S(=O)(=O)C2CC2)C1 (stereo not drawn) | 12.5%
Cn1ccnc1Sc1ccc(N)cn1 | -78.1%
CN(CCCC1CCCO1)S(=O)(=O)NCc1ccccc1 (stereo not drawn) | -55.1%
CN(CCn1cccn1)S(=O)(=O)c1ccc(C#N)cc1 | -48.4%
CNC(=O)CC1CC2(CCN(c3ncccn3)CC2)c2ccccc21 (stereo not drawn) | -87%
c1ccc(CN2CCCC2)c(CNc2cncc3nnnn23)c1 | 61.4%
Cc1ccc(CNC2CCN(CCc3ccncc3)CC2)s1 | -1.43%
CC(C)(O)CN1CCN(C(=O)c2cnn(-c3ccccc3F)c2)CC1 | -73.1%
Cc1nn(-c2ccccc2)c(C)c1-c1ccnc(N2CCCOCC2)n1 | -64.7%
COc1cc(C(C)NCc2scnc2C)ccc1SC(F)F (stereo not drawn) | 19.3%
Cc1ccc(C(=O)N2CCOC3(CCCC3)C2)c(=O)[nH]1 | -106%
Cc1ccc(C(=O)N2CCN(Cc3cccs3)CC2)n1C | -20.2%
Cc1cc(-c2cnc(NC3CCCCC3)nc2-c2ccco2)on1 | -49.1%
Cc1ccc(CN2C[C@@H]3CN(CC4CCOCC4)CCO[C@@H]3C2)s1 | -95.1%
Cn1ccc2c(NC(=O)Cn3ncc4c(c3=O)CCCC4)cccc21 | -90.4%
Cc1ccccc1CN1CCC(NCC2CNc3ccnn3C2)CC1 (stereo not drawn) | 67.1%
Cc1noc(C)c1CN1CCCCC1CCc1ccc(O)cc1 (stereo not drawn) | 51.5%
COCCNCc1ccc(OCC(=O)NC(C)(C)C)cc1 | -80.9%

Compound | INHIBITION
Cc1cc(NC(=O)N(C)CCN2CCN(c3ccccc3)CC2)on1 | -47.3%
CC(=O)NC1CCCN(Cc2csc(-c3ncccn3)n2)C1 (stereo not drawn) | -89.8%
CC(C)c1nn(C)c(N(C)C)c1CNCc1cccnc1N(C)C | 21%
CCOc1ccc(C(=O)Nc2c(C)nc3ccc(Cl)cn3c2=O)cc1 | -87.3%
CN1CC[C@H]2[C@H](C[C@@H](Cn3cncn3)N2c2nccs2)C1 | -37.1%
Cc1ccc(C(=O)N2CCC(Oc3ccc(C)c(C)c3)CC2)c(=O)[nH]1 | -19.9%
Cc1nc(C2CN(Cc3scnc3C)CCO2)cc(N(C)C)n1 (stereo not drawn) | -79.5%
CN1CCCCc2c1nc1c(c2N)CCCC1 | 63.8%
COCc1ncn2c1CN(C(=O)Nc1cccc(OC)c1)CC2 | -101%
COc1ccc(C(O)CN2CC(n3nc(C)cc3C)C2)cc1 (stereo not drawn) | 49.2%
Cc1ccc(NC2CCN(C(=O)c3c(C)noc3C)CC2)nn1 | -103%
COc1ccc(NC2(C(=O)N3CCCn4cncc4C3)CCCC2)cc1 | 45%
O=C(c1cocn1)N1C[C@H]2CCC[C@@]2(COc2ccccn2)C1 | 52.1%
CN(C)CC1CSCCCN1C(=O)c1ccc(-c2ccccc2)cc1 (stereo not drawn) | 6.37%
Fc1ccc(CN2CCCC(Cn3cncn3)C2)c2ncccc12 (stereo not drawn) | -1.08%
CCc1nc(C2NC3(CCCC3)C(=O)N2CC2CC2)cs1 (stereo not drawn) | -67.6%
Nc1cc2c(nn1)CCN(C(=O)CCC1CCCCC1)C2 | -69.7%
O=C1CCCC2=Nc3nonc3NC(c3cc(Cl)ccc3F)C12 (stereo not drawn) | -54%
Cc1cnc(N2C[C@@H]3[C@@H](C2)OCC(=O)N3CCN(C)C)nc1 | -122%
CCC(C)c1noc(C2CCN(C(=O)c3ccccn3)CC2)n1 (stereo not drawn) | -122%
COCC(c1cccc(C(F)(F)F)c1)N(C)C(=O)c1cccnc1 (stereo not drawn) | 66.9%
CNC(=O)c1cn2cc(-c3cccc(Cl)c3)n(CC3CC3)c(=O)c2n1 | 19.5%
NC(=O)NC(=O)CCN1CCCC1c1cccc2c1OCCO2 (stereo not drawn) | 24.8%

Compound | INHIBITION
CN(C)C(=O)N1C[C@H]2CC[C@@H](C1)N(C/C=C/c1ccc(F)cc1)C2 | 57.8%
CCOc1cc(C)nc(N2CCN(C(=O)C(C)NC(C)=O)CC2)n1 (stereo not drawn) | -92.3%
CCNC(=O)C1CCN(Cc2ccc(C(=O)Nc3nnc(C)s3)cc2)C1 (stereo not drawn) | -162.2%
CN(C)CCNc1ncccc1CNC(=O)Nc1cc(F)cc(F)c1 | 55%
CCN(CC1CCOC1)S(=O)(=O)Cc1cc(Cl)ccc1OC (stereo not drawn) | 59.1%
Cc1nc(CN2CCc3ncnc(-c4cccnc4)c3CC2)cs1 | -30.7%
CSc1nccc(N2CCC3(CCCN(CCc4ccccc4)C3)C2)n1 (stereo not drawn) | 50.1%
Cn1cnc2c1CCN(Cc1csc(-c3ccccc3F)n1)C2 | -58%
CC(C)Oc1cccc(CNC(Cc2ccsc2)c2nccs2)c1 (stereo not drawn) | -29.2%
COc1c(CNC2CCN(c3ccccn3)CC2)c(C(C)C)nn1C | 1.28%
CC(C)Cn1cc2nc(N3CCC(O)CC3)[nH]cc-2c1=O | -52.3%
CC(C)OCCC(=O)NCC(O)c1c(F)cccc1F (stereo not drawn) | -37.7%
COc1ccc(N2CCN(CC(O)c3cc(C)ccc3C)CC2)cc1 (stereo not drawn) | 31.4%
O=C1CCCN1CC1CN(CC2CCOCC2)Cc2nccn2C1 (stereo not drawn) | -87%
NC(=O)CCNC(=O)NCC1(c2ccccc2Cl)CCC1 | -18.5%
Cc1ccccc1NC(=O)CCNC(=O)c1ccoc1 | -37.5%
CC(C)Cc1noc(CN(C)c2ncccn2)n1 | -64.8%
COc1c(CNC2CCOc3ccccc32)c(C(C)C)nn1C (stereo not drawn) | -20.7%
Cc1cccc(C)c1NC(=O)c1cccc(CN2CCCC2C)c1 (stereo not drawn) | 49.8%
c1cnnc(N2CCCC(NCc3nc(-c4ccco4)no3)C2)c1 (stereo not drawn) | -78.3%
CC(NC(=O)N1CCN(c2ncccn2)CC1)c1ccc(C#N)cc1 (stereo not drawn) | 19.1%
CC(C)c1nc(C2CCCN2CCS(=O)(=O)c2ccccc2)no1 (stereo not drawn) | -158%
